# Assay results reported in PubChem BioAssay (NCATS).
# Records with an inconclusive call do not appear. Calls of active or inactive are those of the source. The call rests on the fitted dose curve.
# Molecular target: Thyroid hormone receptor beta (Homo sapiens) (UniProt P10828)
# Assay: qHTS assay for small molecule agonists of thyroid hormone receptor beta signaling (AID 588545);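 on activation: 0% = DMSO only and 100% = 10 nM T3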
# Settings: TR-UAS-bla GripTite HEK 293, beta-lactamase ratio, agonist mode, 18 h; series mostly up to 76.7 µM; activation: at the top concentration
# Summary of the method: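 Compounds were tested as agonists in TR-UAS-bla-GripTite HEK 293 cells. After 18 hrs at 37 C, CCF4 substrate was added and fluorescence read after 2 hrs at room temperature.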
# Potency means the concentration at half of the fitted maximal effect.
# Sequence of Thyroid hormone receptor beta (Homo sapiens) (P10828 whole entry, looked up): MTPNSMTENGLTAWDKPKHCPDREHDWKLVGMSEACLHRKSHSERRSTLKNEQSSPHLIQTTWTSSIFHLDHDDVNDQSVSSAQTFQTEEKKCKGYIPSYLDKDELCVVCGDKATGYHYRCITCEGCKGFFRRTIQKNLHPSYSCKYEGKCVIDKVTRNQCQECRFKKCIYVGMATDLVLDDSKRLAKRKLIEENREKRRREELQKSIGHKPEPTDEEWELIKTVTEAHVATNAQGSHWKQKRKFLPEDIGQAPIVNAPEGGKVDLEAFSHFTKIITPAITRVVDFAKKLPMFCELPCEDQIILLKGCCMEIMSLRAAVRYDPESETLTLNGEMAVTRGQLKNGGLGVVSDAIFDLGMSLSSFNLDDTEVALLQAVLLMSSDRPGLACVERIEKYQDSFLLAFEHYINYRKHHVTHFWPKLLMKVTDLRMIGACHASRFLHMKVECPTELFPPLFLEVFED
SMILES,activation,Potency
O=C(O)CCCCCCCC(=O)O,7.53% (inactive),
CCCCNC(=O)NS(=O)(=O)c1ccc(C)cc1,,inactive
COc1cc(Cc2cnc(N)nc2N)cc(OC)c1OC,-9.76% (inactive),
C[C@]12CCC(=O)C=C1CC[C@@H]1[C@@H]2C(=O)C[C@@]2(C)[C@H]1CC[C@]2(O)C(=O)CO,-2.65% (inactive),
NC(=O)N1c2ccccc2C=Cc2ccccc21,,inactive
COc1ccc(CN(CCN(C)C)c2ccccn2)cc1,-2.38% (inactive),
Nc1nc(N)c2nc(-c3ccccc3)c(N)nc2n1,,22.4 µM (active)
C[C@]12C=CC(=O)C=C1CC[C@H]1[C@@H]3C[C@@H](O)[C@](O)(C(=O)CO)[C@@]3(C)C[C@H](O)[C@@]12F,-4.03% (inactive),
CC(C)(Oc1ccc(CCNC(=O)c2ccc(Cl)cc2)cc1)C(=O)O,-1.47% (inactive),
O=c1[nH]c(=O)n([C@H]2C[C@H](O)[C@@H](CO)O2)cc1Br,-6.52% (inactive),
CCCCOCCOCCOCc1cc2c(cc1CCC)OCO2,-8.94% (inactive),
Nc1ncn([C@@H]2O[C@H](CO)[C@@H](O)[C@H]2O)c(=O)n1,,inactive
CN=C(NC#N)NCCSCc1nc[nH]c1C,-0.062% (inactive),
NC(=Nc1ccccc1)Nc1ccccc1,,inactive
COC(=O)[C@H]1[C@H]2C[C@@H]3c4[nH]c5cc(OC)ccc5c4CCN3C[C@H]2C[C@@H](OC(=O)c2cc(OC)c(OC)c(OC)c2)[C@@H]1OC,,inactive
Cc1ccc(S(=O)(=O)NC(=O)NN2CCCCCC2)cc1,-8.42% (inactive),
